One experiment concerns MCC-26. Briefly: qHTS assay to identify novel small-molecules to repurpose for Merkel cell carcinoma treatment (AID 1296009). Also: nearly all actives have a fitted effect of over 60% in size. To be noted: MCC and control cell lines, CellTiter-Glo viability, 72 h; series mostly up to 46 µM. The method, boiled down: (§1)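 Luminescence from CellTiter-Glo, read 10 min after addition at room temperature, reported viability following a 72 hr, 37 degree celsius treatment with NPC or MIPE compounds in titration; values normalized to plate controls.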
On the technique in general: qHTS replaces the single test concentration by a dilution series.

The next experiment has as its system MKL-1. The experiment is described as above. To be noted: MCC and control cell lines, CellTiter-Glo viability, 72 h; series mostly up to 46 µM. In outline:
as §1
(Cellular ATP, detected with luciferase, serves as a proxy for viable cell number.)

For the next experiment, the system named is MKL-2. The description is as above. To be noted: MCC and control cell lines, CellTiter-Glo viability, 72 h; series mostly up to 46 µM. In outline: as §1
The subject of a further experiment is UISO. The description is as above. To be noted: MCC and control cell lines, CellTiter-Glo viability, 72 h; series mostly up to 46 µM. In outline:
as §1

A further experiment deals with WaGa. The experiment is described as above. To be noted: MCC and control cell lines, CellTiter-Glo viability, 72 h; series mostly up to 46 µM. The method, boiled down:
as §1

A further experiment relates to C33A. Briefly: Primary qHTS to identify gynecologic anti-cancer compounds using libraries of approved drugs and bioactive compounds (AID 1345084). Also: nearly all actives have a fitted effect of over 55% in size. To be noted: Gynecologic cancer cell panel viability, ATPlite luminescence, 48 h; series mostly up to 57.5 µM. The method, boiled down:
(§2)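 In this quantitative HTS, cell killing is estimated from loss of ATP-dependent luciferase light. Cells see five compound concentrations over a 48 h exposure.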

For the next experiment, the system named is CASKI. The experiment is described as above. The settings on record: Gynecologic cancer cell panel viability, ATPlite luminescence, 48 h; series mostly up to 57.5 µM. The method, boiled down:
as §2

Another experiment relates to Es-2. Described as above. The settings on record: Gynecologic cancer cell panel viability, ATPlite luminescence, 48 h; series mostly up to 57.5 µM. The method, boiled down: as §2
In another experiment the test system is HeLa. The description is as above. The settings on record: Gynecologic cancer cell panel viability, ATPlite luminescence, 48 h; series mostly up to 57.5 µM. The method, boiled down:
as §2

The next experiment has as its system Hek293T. The experiment is described as above. The settings on record: Gynecologic cancer cell panel viability, ATPlite luminescence, 48 h, control line for the selectivity index; series mostly up to 57.5 µM. The method, boiled down: as §2
Another experiment concerns JEG-3. Described as above. The settings on record: Gynecologic cancer cell panel viability, ATPlite luminescence, 48 h; series mostly up to 57.5 µM. The method, boiled down: as §2
The next experiment deals with OV90. The experiment is described as above. To be noted: Gynecologic cancer cell panel viability, ATPlite luminescence, 48 h; series mostly up to 57.5 µM. The method, boiled down:
as §2

For the next experiment, the system named is PA-1. The description is as above. To be noted: Gynecologic cancer cell panel viability, ATPlite luminescence, 48 h; series mostly up to 57.5 µM. The method, boiled down: as §2
The subject of another experiment is SKOV3. The experiment is described as above. To be noted: Gynecologic cancer cell panel viability, ATPlite luminescence, 48 h; series mostly up to 57.5 µM. In outline:
as §2

Another experiment concerns Tov-21-G. The description is as above. The settings on record: Gynecologic cancer cell panel viability, ATPlite luminescence, 48 h; series mostly up to 57.5 µM. In outline: as §2
A further experiment has as its system Tov112D. Described as above. The settings on record: Gynecologic cancer cell panel viability, ATPlite luminescence, 48 h; series mostly up to 57.5 µM. The method, boiled down: as §2
Experiment [1] is described as follows: Drug repurposing screens with cells derived from glioblastoma tumor samples (AID 1345199). Also: nearly all actives have a fitted effect of over 40% in size. The settings on record: GBM patient neurospheres viability, ATP luminescence, 48 h. In outline: (§3)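 Primary testing used CD133+ neurospheres from four GBM patients, seven concentrations, 48 h exposure and ATP-based viability; confirmation added three slower-growing patient lines.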

A further experiment has as its system astro. Described as above. To be noted: viability, ATP luminescence, 48 h; series mostly up to 45.9 µM. In outline: as §3
Another experiment relates to CAOV3. In words: Primary qHTS to identify gynecologic anti-cancer compounds using libraries of approved drugs and bioactive compounds (AID 1345084). Also: nearly all actives have a fitted effect of over 55% in size. To be noted: Gynecologic cancer cell panel viability, ATPlite luminescence, 48 h; series mostly up to 57.5 µM. In outline:
as §2

Setting [2] is: at 45.9 µM (top of the series), tumour line B.
[3] abbreviates: at 45.9 µM (top of the series), tumour line D.
[4] abbreviates: at 46.1 µM (top of the series), tumour line C.

Structures are written as SMILES. Results filed as inconclusive are left out. A number with no mark means an inactive call. Activity calls are given as the source filed them. Calls follow the shape of the dose curve; as a rule, active = well fitted curve in the direction sought with a large enough effect; inconclusive = small, poorly fitted or top-dose-only effect, or another doubt; inactive = no such curve, though single readings can be large; an effect the other way counts as inactive or inconclusive.
% is scaled to controls: 0 for no effect and ±100 for the full control effect; potency is read from the fitted curve at half-maximal effect.

Regarding `O=C(Nc1ccc(C(=O)O)c(O)c1)c1ccccc1`, the Potency entry in the experiment on MCC-26, in the experiment on MKL-1, in the experiment on MKL-2, in the experiment with UISO, in the experiment with WaGa and with C33A was “inactive” in each case. The Potency result in the experiment on CASKI, in the experiment on Es-2, in the experiment with HeLa, in the experiment with Hek293T, in the experiment on JEG-3 and in the experiment with OV90 was “inactive” throughout. Further, the Potency result in the experiment with PA-1, in the experiment on SKOV3, with Tov-21-G, in the experiment on Tov112D and in the experiment with astro was “inactive” throughout. The activity, negative = cell killing is -14.9% in [1] (setting [2]), -3.46% in experiment [1] (setting [3]) and -18.9% in experiment [1] (setting [4]).

As for `O=C(O)Cc1cccc(-c2cc(CCCCCCc3ccc(O[C@H]4O[C@H](CO)[C@@H](O)[C@H](O)[C@@H]4O)c(-c4cccc(CC(=O)O)c4)c3)ccc2O[C@H]2O[C@H](CO)[C@@H](O)[C@H](O)[C@@H]2O)c1`, the activity change, negative = cytotoxicity with MCC-26 is 4.83% [at 0.597 µM]; in the experiment on MKL-1, 6.03% [at 0.597 µM]; in the experiment with MKL-2, 5.84% [at 0.597 µM]; with UISO it was 19.7% [at 0.597 µM]; in the experiment on WaGa it was 8.43% [at 0.597 µM]; in the experiment with C33A it was -0.854% [at 0.462 µM]. The activity change, negative = cytotoxicity is 12.9% [at 0.462 µM] with CAOV3; -1.06% [at 0.462 µM] in the experiment on CASKI; 2.88% [at 0.462 µM] with Es-2; 7.81% [at 0.462 µM] with HeLa; 0.655% [at 0.462 µM] in the experiment on Hek293T; 24.2% [at 0.462 µM] in the experiment with JEG-3. Besides, the activity change, negative = cytotoxicity in the experiment with OV90 is 11.3% [at 0.462 µM]; with PA-1, 22.2% [at 0.462 µM]; in the experiment with Tov-21-G, 4.72% [at 0.462 µM]; in the experiment with Tov112D, 13.8% [at 0.462 µM]. Also, the activity, negative = cell killing in experiment [1] (setting [2]) is -15%; in experiment [1] (setting [3]), -11.6%; in experiment [1] (at 46 µM (top of the series), tumour line A) it was -35.4%; in [1] (setting [4]) it was 0.695%. For the same compound, the Potency entry in the experiment on astro is “inactive”.

Consider `O=C(CCN1CCN(CCO)CC1)N1c2ccccc2Sc2ccc(C(F)(F)F)cc21`, for which the Potency result in the experiment on MCC-26, in the experiment on MKL-1, in the experiment with MKL-2, with UISO, with WaGa and in the experiment with C33A was “inactive” in each case. In addition, the Potency entry in the experiment with CASKI, with Es-2, in the experiment with HeLa, in the experiment on Hek293T, in the experiment on JEG-3 and in the experiment on OV90 was “inactive” throughout. The Potency result with PA-1, in the experiment on SKOV3, with Tov-21-G and in the experiment on Tov112D was “inactive” each time. Also, the activity, negative = cell killing in experiment [1] (setting [2]) is -17.6%. The Potency in experiment [1] (tumour line A) is 11200 nM (active).

Take `Cc1cc(O)c2ccccc2c1O`: the Potency entry in the experiment with MCC-26, in the experiment on C33A, with CASKI, in the experiment with HeLa, in the experiment with Hek293T and with JEG-3 was “inactive” each time. In addition, the Potency entry with OV90, in the experiment with SKOV3 and with Tov112D was “inactive” in each case. The Potency was 21100 nM (active) in the experiment on MKL-1, 23700 nM (active) in the experiment on WaGa and 35500 nM (active) in experiment [1] (tumour line A). Also, the activity, negative = cell killing in experiment [1] (setting [4]) is 5.51%.

On to `[O-][n+]1ccccc1SSc1cccc[n+]1[O-]`, for which the Potency in the experiment on MCC-26 was 146 nM (active); in the experiment on MKL-1 it was 231 nM (active); in the experiment with MKL-2 it was 580 nM (active); in the experiment with UISO it was 92 nM (active); in the experiment with WaGa, 517 nM (active); in the experiment on C33A, 1120 nM (active). Besides, the Potency was 2820 nM (active) in the experiment with CAOV3; 2510 nM (active) in the experiment with CASKI; 1000 nM (active) with Es-2; 501 nM (active) in the experiment with Hek293T; 2000 nM (active) in the experiment with JEG-3; 1780 nM (active) with OV90. Moreover, the Potency was 1260 nM (active) in the experiment with PA-1; 794 nM (active) in the experiment on SKOV3; 1410 nM (active) in the experiment with Tov-21-G; 2820 nM (active) in the experiment on Tov112D; 7080 nM (active) in [1] (tumour line A); 15800 nM (active) in [1] (tumour line B). In addition, in experiment [1] (tumour line D), the Potency was 7080 nM (active). In the experiment with HeLa, the Potency entry was “inactive”. The activity, negative = cell killing in [1] (setting [4]) was -16.3%.

In the case of `COc1cccc2c1C(=O)c1c(O)c3c(c(O)c1C2=O)C[C@@](O)(C(=O)CO)C[C@@H]3O[C@H]1C[C@H](N)[C@H](O[C@@H]2CCCCO2)[C@H](C)O1`, the Potency is 7500 nM (active) in the experiment on MCC-26; 94.4 nM (active) in the experiment with MKL-1; 47.3 nM (active) in the experiment with MKL-2; 2990 nM (active) in the experiment on UISO; 10000 nM (active) in the experiment with C33A; 12600 nM (active) in the experiment with CASKI. The Potency in the experiment on Es-2 is 7080 nM (active); with Hek293T, 10000 nM (active); in the experiment on PA-1, 2510 nM (active); in the experiment on SKOV3 it was 12600 nM (active); in the experiment with Tov112D, 1580 nM (active). Moreover, in the experiment with HeLa, the Potency result is “inactive”.

The values above are taken from PubChem BioAssay (NCATS).
